Records with an inconclusive call do not appear. A call without a number means that no potency is given here. The source made the active and inactive calls. Calls follow the shape of the dose curve; as a rule, active = well fitted activation curve with a large enough effect; inconclusive = small, poorly fitted or top-dose-only effect; inactive = no such curve, though single readings can be large or run the other way.

For four compounds, Potency results are on record in PubChem BioAssay AID1740 (National Center for Advancing Translational Sciences (NCATS), 2009).

The nature of the experiment: Confirmation Concentration-Response Assay for Enhancers of SMN2 Splice Variant Expression. As to conditions: HEK293 SMN2-exon7-luciferase splicing reporter, luminescence, 30-36 h; series mostly up to 22.7 µM. The text has this:
NIH Chemical Genomics Center [NCGC] NIH Molecular Libraries Probe Production centers Network [MLPCN] MLPCN Grant: R03 MH084179-01 Assay Submitter (PI): Elliot Androphy NCGC Assay Overview: Spinal muscular atrophy (SMA) is caused by insufficient levels of the survival motor neuron protein SMN. The SMN locus on chromosome 5q13 contains two inverted copies of SMN called SMN1 and SMN2 which are 99% identical at the amino acid level. SMN1 is a fully functional protein and SMN2 skips exon 7 90% of the time. Skipping of exon 7 produces non-functional protein product. 10% of the SMN2 protein includes exon 7 and is fully functional. In the SMA disease state, mutations in the SMN1 locus are the cause of the disease state. Because only 10% of SMN2 is of the fully functional form, it is not sufficient to overcome the deficiency produced by the loss of the SMN1 product. A therapy that either increase the amount of SMN2 product made or to increase the inclusion of exon 7 has been proposed for the treatment of SMA. We have designed an assay to identify small molecules that can increase the amount of functional SMN2 product by appending a luciferase reporter gene after the native SMN2 gene, such that inclusion of exon 7 in the expressed product places the luciferase sequence in frame, thus generating functional luciferase enzyme.
NCGC Assay Protocol Summary: This screen utilizes a luciferase reporter gene assay, combining the promoter with the major portion of the native SMN2 cDNA (exons 1 -7, intron 8 , exon 8 fused to luciferase) stably expressed in HEK293 cells. Compounds that increase luciferase signal presumably enhance expression of the functional SMN2 splice variant. Passaging media contained DMEM w/ glutamax (+phenol red) 10% FCS, 1x pen/strep, 200 ug/ml hygro, 1x sodium pyruvate. Assay media contained DMEM w/ glutamax (-phenol red) 10% FCS, 1x pen strep, 1x pyruvate Sequence, Parameter, Value, Description (1) Cells, 5 uL, 2000 cells/well, 1536 TC treated White solid bottom plate (2) Time, 10-12 hours, 37C 5% CO2 (3) Compound, 23 nl, MLSMR Library (4) Control Compound, 23 nL, Sodium butyrate st 4.5mM (final) conc (5) Time, 30-36 hours, 37C 5% CO2 (6) Reagent, 3 ul, One Glo (TM) from Promega (7) Time, 5-15 minutes, Room temp (8) Detector, Viewlux: luminescent read, 60 second integration, high speed 2x binning Keywords: Spinal muscular atrophy, SMA, SMN2, high throughput screening, MLSMR, MLPCN, NIH Roadmap, qHTS and NCGC
On to `COc1ccc(CNC(=O)c2ccc(C(C)C)cc2)cc1`, for which the Potency is 5.01 µM (active).

On to `C[C@@H]1O[C@@H](O[C@H]2C[C@@H](O)[C@]3(CO)[C@H]4[C@H](O)C[C@]5(C)[C@@H](C6COC(=O)C6)CC[C@]5(O)[C@@H]4CC[C@]3(O)C2)[C@H](O)[C@H](O)[C@H]1O` (some centres undefined), for which the Potency result was “inactive”.

As for `CCc1ccc2nc(N3CCC(C(=O)N4CCC5(CC4)OCCO5)CC3)sc2c1`, the Potency entry was “inactive”.

Take `O=C(C1CCN(c2nc3ccc(Br)cc3s2)CC1)N1CCC2(CC1)OCCO2`: the Potency entry was “inactive”.
